Assay results: the supplement of paper PMC6555819

Assays:
Experiment in all cases: PBM binding z-score (relative to random genomic background probes); higher = stronger binding; sequences stand for … in GC…GCGATTGACAGCGTAGAATGAAGG
[1] = system: FXR:RXRa (NR concentration 270 nM, RXRa partner concentration 90 nM)
How it was run: (§1)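 Binding z-scores take random background probes as their reference. They come from custom Agilent 4×180K protein-binding microarrays incubated 1 h with ligand-free nuclear receptor dimers, with antibodies against each partner (one per run) detecting binding. Scanned fluorescence was regression-normalized.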

[2] = system: LXRa:RXRa (NR concentration 270 nM, RXRa partner concentration 90 nM)
How it was run: as §1

[3] = system: LXRa homodimer (NR concentration 270 nM)
How it was run: as §1

[4] = system: LXRb:RXRa (NR concentration 270 nM, RXRa partner concentration 90 nM)
How it was run: as §1

[5] = system: LXRb homodimer (NR concentration 270 nM)
How it was run: as §1

[6] = system: PPARa:RXRa (NR concentration 270 nM, RXRa partner concentration 90 nM)
How it was run: as §1

[7] = system: PPARg:RXRa (NR concentration 180 nM, RXRa partner concentration 90 nM)
How it was run: as §1

[8] = system: PPARg:RXRa 270nM:90nM, anti-RXR (NR concentration 270 nM, RXRa partner concentration 90 nM)
How it was run: as §1

[9] = system: PPARg:RXRa 30nM:10nM, anti-RXR (NR concentration 30 nM, RXRa partner concentration 10 nM)
How it was run: as §1

[10] = system: PPARg:RXRa 90nM:30nM, anti-RXR (NR concentration 90 nM, RXRa partner concentration 30 nM)
How it was run: as §1

Row | Sequence | PBM binding z-score [1] | PBM binding z-score [2] | PBM binding z-score [3] | PBM binding z-score [4] | PBM binding z-score [5] | PBM binding z-score [6] | PBM binding z-score [7] | PBM binding z-score [8] | PBM binding z-score [9] | PBM binding z-score [10]
1 | CCACCAAGGTGAACAAGGTCGTTGATTACTATTC | 1.47 | 1.57 | 0.468 | 2.04 | -0.359 | 2.63 | 1.21 | 1.23 | -0.313 | 0.583
2 | TCATTTAGGTAATACAGGTGAAAGTCGGCATCTA | 1.6 | 1.41 | 0.774 | 1.47 | 1.18 | 2.02 | 0.962 | 2.92 | 4.52 | 3.72
3 | CCTATTAGTTGAGCATAAGGGCAACCGAAGCTCG | 0.0961 | -0.117 | 0.193 | -0.0125 | 0.346 | 0.124 | 0.333 | 0.305 | -0.0457 | 0.368
4 | ATCGAAAGGTCGAGCTGAGTATAGAGAAAGGGAA | 4.53 | 3.69 | -0.419 | 2.54 | 0.538 | 4.36 | 2.96 | 3.02 | 1.22 | 1.96
5 | CTACCAAGGTGAACAAGGTCGTTGAGTACTATTC | 1.64 | 1.36 | 0.0569 | 1.83 | -0.22 | 2.53 | 1.04 | 1.24 | 0.0413 | 0.542
6 | CAGACTGGGGCATAAGGTTACCATAAGCCAGCCC | 0.722 | 2.35 | -0.275 | 1.27 | -0.727 | 2.55 | 3.37 | 3.96 | 2.09 | 3.72
7 | TCGAGTAGGGTACCAATGGGGCATTCAGCTTTCT | -0.419 | -0.00421 | -0.466 | 0.0817 | -0.885 | 0.453 | -0.266 | 0.942 | 0.889 | 0.836
8 | CTTTACGGGTCACTGACAGGTTATAGCATTTGGA | 5.62 | 5.09 | 1.02 | 3.91 | 0.469 | 5.46 | 5.06 | 5.14 | 2.12 | 4.01
9 | TCATATAGGTAAAATGTGAAAGTCGGTGTGGTAA | 0.975 | 0.902 | 0.119 | 0.595 | 0.134 | 2.27 | 3.1 | 4.54 | 4.42 | 4.95
10 | AATACAGGGCCACTAGGCCAGAGTAGGTACGAAT | -0.165 | -0.349 | -0.323 | -0.572 | -0.877 | 0.171 | 1.13 | 0.532 | 0.0485 | 0.00605
11 | TCTTGTAGATCAACAGCAGGTTAAGAAAGATCGA | 0.263 | 0.476 | -0.0928 | 0.569 | -0.319 | 0.609 | -0.21 | 1.17 | 2.61 | 1.7
12 | TCTTGTAGAGCAATAGAGGTTAAGAAAGTGCGCT | 0.316 | 2.34 | 0.104 | 1.18 | -0.745 | 1.92 | 0.157 | 1.31 | 1.69 | 1.55
13 | GGAACCAGGGCAAAGTTGATAGCATCTGTCGACG | 0.769 | 0.723 | -0.0781 | 0.931 | 0.32 | 4.38 | 7.33 | 7.61 | 6.29 | 7.86
14 | AATACAGGGTCACTAGGCCAGATTAGGTACGAAT | 6.03 | 5.16 | 1.09 | 4.11 | 1.11 | 5.92 | 7.81 | 6.39 | 3.62 | 5.04
15 | TCTTGTAGATCAAGCAGGTTTAGAAAGCCTGAGT | 0.0311 | 0.0459 | -0.387 | -0.134 | -0.464 | 0.137 | -0.639 | 0.91 | 2.24 | 1.35
16 | TCTAGTTGGTCACGGAAGTCACACACGACGGGTA | 0.525 | 0.526 | 0.27 | 0.598 | 0.323 | 1.21 | 1.27 | 1.85 | 3.33 | 2.65
17 | CCGACTGGGCCAAAAAGGTCATTGATGCCGATAA | 3.41 | 4.25 | 2.8 | 3.93 | -0.421 | 4.53 | 2.35 | 3.47 | 0.713 | 2.22
18 | TCGAGTAGGTTACCAATAGGGCATTCAGCTTTCT | 0.215 | 2.16 | -0.0808 | 0.671 | -1.16 | 1.36 | 0.697 | 1.32 | 1.08 | 1.1
19 | TCTCGGAGGACACGAACGTCAGAGCTTTCCAGAG | 0.0459 | 0.0114 | -0.625 | -0.532 | -1.31 | 0.0688 | 0.0947 | 0.795 | 1.95 | 1.18
20 | CCAGACAGGTGAAAGGTAGCTCAGTCTGGTACGC | 0.0731 | -0.0262 | -0.504 | 0.0215 | -1.1 | 2.23 | 3.22 | 4.68 | 2.78 | 4.9
21 | CGAACGAGGGCAAGAGTTGATAGCAAATGCCGAT | 0.442 | 0.206 | -0.493 | 0.236 | -0.921 | 1.52 | 2.3 | 2.48 | 0.687 | 1.92
22 | GGAACGAGGGCAAGTTTATAGCAGAGTTTGATGG | 0.688 | 0.332 | -0.039 | 0.229 | -0.306 | 1.61 | 1.24 | 0.978 | 0.337 | 0.307
23 | AGCCAAAGTTCACTAGGTAACGTAAGATTCAGCT | 4.84 | 4.92 | 2.67 | 2.81 | 0.629 | 4.51 | 5.95 | 5.78 | 3.24 | 5.12
24 | ACAGACAGGTGAGTGAAGTTAACTCAGCTGGACG | -0.59 | -0.611 | -0.779 | -0.663 | -0.63 | -0.341 | 0.529 | -0.616 | -0.371 | -0.832
